# In all, about 18,000 sequences were measured (“log2 normalized intensity”: median about 0.36, highest 2% from about 7.3 on). The list comes from a sample in which the highest values are over-represented; it also holds similar and randomly drawn sequences.
# Molecular target: T1, HNF4alpha8 (COS-7 nuclear extract) (Homo sapiens, UniProt P41235-5 1-452)
# T1 sequence: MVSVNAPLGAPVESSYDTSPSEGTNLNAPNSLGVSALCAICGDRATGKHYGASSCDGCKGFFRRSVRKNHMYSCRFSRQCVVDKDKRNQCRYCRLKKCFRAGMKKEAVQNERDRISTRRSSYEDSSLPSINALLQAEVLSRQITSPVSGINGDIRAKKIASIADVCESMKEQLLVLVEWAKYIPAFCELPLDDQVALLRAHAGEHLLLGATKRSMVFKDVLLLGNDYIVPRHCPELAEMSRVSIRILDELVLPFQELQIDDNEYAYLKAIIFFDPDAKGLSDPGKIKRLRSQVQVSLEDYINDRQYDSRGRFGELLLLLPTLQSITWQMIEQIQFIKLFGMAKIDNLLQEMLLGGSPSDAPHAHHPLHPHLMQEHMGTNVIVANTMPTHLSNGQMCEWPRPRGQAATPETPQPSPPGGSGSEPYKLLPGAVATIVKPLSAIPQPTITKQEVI
# Test: protein-binding microarray; COS-7 nuclear extract on double-stranded Agilent 4x180k PBM; binding buffer, salt, pH and temperature not given in the material; high values mean tight binding
# Details: chain copies: 2; label: 3' end of strand 1 on the slide; dsDNA, one strand shown
# Procedure, shortened: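 Binding signal is the background-corrected, normalized gProcessedSignal calculated by Agilent software. It was measured by applying nuclear extracts of COS-7 cells transiently transfected with a human HNF4α isoform expression vector to a custom Agilent SurePrint G3 4x180k array of ~44,000 double-stranded ~60-nt test sequences in quadruplicate, then imaging bound HNF4α on an Agilent G2565CA scanner at 2-µm resolution.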
row,Sequence,binding signal [log2 normalized intensity]
1,CAGAAGTCATGTCTCATTGCCCCTTGAGCTGCCTAGGGAGATTAGAGTATCGGTCGA,3.87
2,GAGGCTTTGAGTCATTGAGGCTTTGCCTTAGCCTAGGGAGATTAGAGTATCGGTCGA,-0.699
3,CACCTTCTTCCTAGGCAATCCCATGACCTTGCCTAGGGAGATTAGAGTATCGGTCGA,3.52
4,TGGGGTATCAGGTGGTGATGGTGGGAGGGAGCCTAGGGAGATTAGAGTATCGGTCGA,-0.797
5,TAGGTTTGTGAGTCCAAAGGTCAGCCGGGGGCCTAGGGAGATTAGAGTATCGGTCGA,8.36
6,CTCCCAAATCTTCTTTAAGCTATGTGGTGGGCCTAGGGAGATTAGAGTATCGGTCGA,0.933
7,GAAAATATTTCTCTGAACTTTGACCTATAGGCCTAGGGAGATTAGAGTATCGGTCGA,9.31
8,TGGACTTTGGTCCTGGTCAGACTTGCCACGGCCTAGGGAGATTAGAGTATCGGTCGA,5.42
9,TGCATGGATTTCTCAGTTGAGGAATGGGTAGCCTAGGGAGATTAGAGTATCGGTCGA,0.827
10,TCTTTACACCATTGCAAGGATTCCAAATTTGCCTAGGGAGATTAGAGTATCGGTCGA,0.0367
11,AGTCCATGTGTTAAATAATAACACTCCCATGCCTAGGGAGATTAGAGTATCGGTCGA,-0.441
12,TTTTCCTTTGTTGGTTTTGCCCGAGGTCTGGCCTAGGGAGATTAGAGTATCGGTCGA,1.89
13,CCATCAGTGGACTTTGACCTTGTTTTCAATGCCTAGGGAGATTAGAGTATCGGTCGA,9.54
14,CAGGGTGGGGTCTCGCTGCTTCGGCCTTTGGCCTAGGGAGATTAGAGTATCGGTCGA,1.11
15,CTTTGGAACCTGCCCTCTGTCCCATGGTGTGCCTAGGGAGATTAGAGTATCGGTCGA,2.85
16,GCTAGTAAGGAGCTGAGTCATAGTGGACTTGCCTAGGGAGATTAGAGTATCGGTCGA,4.03
17,TTAGCCCAGTGAGACCCATTTTGGACTTTGGCCTAGGGAGATTAGAGTATCGGTCGA,7.42
18,AAGCTCTGGAGTCCAAAGGTCAGCAAGCCTGCCTAGGGAGATTAGAGTATCGGTCGA,8.14
19,AGTCTGGAGGGGTGCGAAGGTCGAGGCCAGGCCTAGGGAGATTAGAGTATCGGTCGA,3.39
20,AAAGTTTCCTCTCCTGCCCTACTCCCTTAAGCCTAGGGAGATTAGAGTATCGGTCGA,2.63
21,ATTCCCTTTCTCCTCCCCTCCCCTCCCCCCGCCTAGGGAGATTAGAGTATCGGTCGA,6.78
22,CACATTCCTAGACCTTTGACCTTTATACCTGCCTAGGGAGATTAGAGTATCGGTCGA,8.55

row,Sequence,binding signal [log2 normalized intensity]
1,TCAAATATTTGGATAATGTGCCCTTTGTACGCCTAGGGAGATTAGAGTATCGGTCGA,7.39
2,CAGCATCTTCACCGTAAAGCCACCCCTTTCGCCTAGGGAGATTAGAGTATCGGTCGA,2.59
3,TCTTCCTTTCTATCAGCTCTCCGTGGACTTGCCTAGGGAGATTAGAGTATCGGTCGA,3.52
4,CGCTCCCCGACCTCCTGCTGCAGCTCTGGGGCCTAGGGAGATTAGAGTATCGGTCGA,-0.577
5,ATTCACATCTCCAGTTCCAAAGTCCAGGTGGCCTAGGGAGATTAGAGTATCGGTCGA,6.55
6,TAAACCTGTTTGGTATCTACTCGGCAAAACGCCTAGGGAGATTAGAGTATCGGTCGA,1.28
7,GGGGGTTTGCAACCTTTGATAACCTACAACGCCTAGGGAGATTAGAGTATCGGTCGA,1.37
8,CTATCTCAGATAGCTTTAGCCGGACTTTGTGCCTAGGGAGATTAGAGTATCGGTCGA,5.85
9,TGAACTTTGAACACCTCTTCTTTCTTCTCTGCCTAGGGAGATTAGAGTATCGGTCGA,4.71
10,GGCTCTCCCGGGGCGGGGGTGACCAGATTAGCCTAGGGAGATTAGAGTATCGGTCGA,1.07
11,ATATAAAAACTAACCATACTGAGTGTTGGTGCCTAGGGAGATTAGAGTATCGGTCGA,-0.252
12,AGGACTTTGGACCGTCTTGTGGATCCTTGGGCCTAGGGAGATTAGAGTATCGGTCGA,5.27
13,GTGAGTGGACTTTGGTCCTGGTCAGACTTGGCCTAGGGAGATTAGAGTATCGGTCGA,6.78
14,AGGGGTTACTAGTGAGTTGGACTTTGGACCGCCTAGGGAGATTAGAGTATCGGTCGA,11.6
15,GTCCCTGGCCCCGGGGCGGGGGCGGGCTGGGCCTAGGGAGATTAGAGTATCGGTCGA,-0.21
16,ATTTGGACTTTTACTCTTAGAGATAATGGGGCCTAGGGAGATTAGAGTATCGGTCGA,2.47
17,GGACCTGAGGCTTTTGAGTCAATAATGGACGCCTAGGGAGATTAGAGTATCGGTCGA,1.38
18,CAACCCATCCAACTCCTTGAGAAGTACAACGCCTAGGGAGATTAGAGTATCGGTCGA,-0.809
19,TCTAAGACATAACACAGGTGACCTTTGCTCGCCTAGGGAGATTAGAGTATCGGTCGA,8.96
20,AAGACCCAAGGCGTATGAAGCTTTGACCCTGCCTAGGGAGATTAGAGTATCGGTCGA,5.29
21,CTATTCTCTAAACTCTGGGCTCTATTTGGAGCCTAGGGAGATTAGAGTATCGGTCGA,0.51
